Source: PubChem (National Center for Advancing Translational Sciences (NCATS))
In the library only some 11% were active in any assay of this set; here they are far more common.
HTT cytoprotect = qHTS Multiplex Assay to Identify Dual Action Probes in a Cell Model of Huntington: Cytoprotection (ATP); PC12 HTT-Q103 induced, cytoprotection, ATP luminescence, 40 h; 230,000 tested, 0.14% active; Potency, µM (titrated, usually from 56.4 µM), for inactives: cytoprotection (ATP increase), actives largely listed as activators; note: potency is the fitted concentration of half-maximal effect; % of control where 0% means no effect; nearly all actives have a fitted effect of over 45% in size
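ATP quantification (ATPlite) reports survival of PC12 cells in which tebufenozide, 100 nM final, switches on Htt exon 1 with 103 glutamines linked to GFP; compounds are titrated.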
HPGD inh = qHTS Assay for Inhibitors of HPGD (15-Hydroxyprostaglandin Dehydrogenase). 15-hydroxyprostaglandin dehydrogenase [NAD(+)] (Homo sapiens), P15428. purified HPGD, NADH fluorescence kinetic, PGE2 substrate. Potency, µM, without a hit: top-dose activity change, negative = inhibition, hits mostly inhibitors. 150,000 tested, 4.3% active. AID 894, 2007; active = well fitted inhibition curve with a large enough effect, not every such curve was filed as active; inconclusive = small, poorly fitted or top-dose-only effect, or another doubt; inactive = no such curve, though single readings can be large or run the other way; note: potency is the fitted concentration of half-maximal effect; % is set by controls: 0 for no effect and ±100 for the full control effect
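NADH formation kinetics: reaction with 30 uM PGE2 and 1 mM NAD+ (final), 20 nM enzyme, Tris-HCl pH 8 with Tween 20, after 15 min compound preincubation at room temperature. Fluorescence change, last versus first of five reads.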
PNC inhibitor = High Content Assay for Compounds that inhibit the Assembly of the Perinucleolar Compartment | activity change (PNC), negative = inhibition, % at 10 µM | AID 2417, 2010 | 140,000 tested, 3.1% active | PC3M PTB-GFP, PNC prevalence imaging, 16 h; active compounds read low;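 active = readout at or below -70, meaning at least 70% loss of cells showing the perinucleolar compartment, a nuclear body marking cancer cells; inconclusive = readout between -30 and a set limit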;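 note: plate controls were DMSO wells for no effect and camptothecin positive control wells for full effect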
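Read-out is percentage of cells bearing a perinucleolar compartment, from automated 20x imaging of fixed, Hoechst-stained PC3M PTB-GFP cells. Cells were seeded 4 h, then exposed 16 h to compound (23 nl of library stock) in duplicate plates.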
HttQ103 aggreg = qHTS Multiplex Assay to Identify Dual Action Probes in a Cell Model of Huntington: Aggregate Formation (GFP). PC12 HttQ103-GFP aggregates, Acumen cytometry, 40 h. Potency, µM (series often up to 46.1 µM), for inactives: at the top dose activity change, negative = inhibition, hits mostly inhibitors. 220,000 tested, 1.1% active. AID 1688, 2009; note: potency is the fitted concentration of half-maximal effect; % is set by controls: 0 for no effect and ±100 for the full control effect; nearly all actives have a fitted effect of over 60% in size
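PC12 cells with ecdysone-inducible HTT exon1 Q103-GFP, induced by 100 nM tebufenozide, given compounds in a concentration series. GFP aggregates (1–25 um, 6 SD above background) counted in lysates by laser-scanning cytometry, 488 nm excitation.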
CBFb-RUNX1 inh = qHTS Assay for Compounds Blocking the Interaction Between CBF-beta and RUNX1 for the Treatment of Acute Myeloid Leukemia; Runt-related transcription factor 1 (Homo sapiens) + Core-binding factor subunit beta …; AlphaScreen CBFb-His/RUNX1-biotin binding, biochemical; Potency, µM (highest dose often 59.8 µM), inactives show at the highest dose activity, negative = inhibition, usual class: inhibitors; 230,000 tested, under 10 active; AID 1477, 2009; note: % of control where 0% means no effect
Target sequence (Q01196 whole entry, looked up): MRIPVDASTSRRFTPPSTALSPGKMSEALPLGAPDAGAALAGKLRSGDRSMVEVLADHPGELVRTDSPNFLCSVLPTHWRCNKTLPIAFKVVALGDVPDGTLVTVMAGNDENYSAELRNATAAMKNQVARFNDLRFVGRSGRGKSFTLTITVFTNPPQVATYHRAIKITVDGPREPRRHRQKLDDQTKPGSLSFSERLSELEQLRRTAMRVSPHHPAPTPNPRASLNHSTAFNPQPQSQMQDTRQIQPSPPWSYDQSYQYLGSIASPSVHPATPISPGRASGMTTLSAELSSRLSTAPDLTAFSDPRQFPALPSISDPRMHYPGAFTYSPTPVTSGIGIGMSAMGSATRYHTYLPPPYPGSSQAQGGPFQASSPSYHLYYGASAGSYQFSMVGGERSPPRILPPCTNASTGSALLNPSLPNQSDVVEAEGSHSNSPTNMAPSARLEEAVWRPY
Target sequence (Q13951 whole entry, looked up): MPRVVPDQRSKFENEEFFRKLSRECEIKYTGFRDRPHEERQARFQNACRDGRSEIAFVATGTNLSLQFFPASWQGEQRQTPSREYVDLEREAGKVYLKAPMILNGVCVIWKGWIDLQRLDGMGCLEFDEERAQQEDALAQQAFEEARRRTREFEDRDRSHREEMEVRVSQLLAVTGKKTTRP
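Inhibition was taken as any reduction in AlphaScreen signal from the CBF-beta–RUNX1 pair (His and biotin tags, 30 nM each), measured after compound (15 min) and bead (90 min) incubations at room temperature.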
ALDH1A1 block = qHTS Assay for Inhibitors of Aldehyde Dehydrogenase 1 (ALDH1A1). Purified ALDH1A1, NADH fluorescence, propionaldehyde substrate. 220,000 tested, 7.3% active. Potency, µM (top dose mostly 75.3 µM), for the others: at the top dose activity, negative = inhibition, actives largely listed as inhibitors; active = well fitted inhibition curve with a large enough effect, not every such curve was filed as active; inconclusive = small, poorly fitted or top-dose-only effect, or another doubt; inactive = no such curve, though single readings can be large or run the other way;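 note: potency is the fitted concentration of half-maximal effect; plate controls were no enzyme wells and a reference inhibitor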
Starred values were filed as active, the others as inactive; ! = not confirmed by another sample; [ ] = dose if it differs, or a comment. Unless noted, calls come from the whole dose curve; as a rule, active = well fitted curve in the direction sought with a large enough effect; inconclusive = small, poorly fitted or top-dose-only effect, or another doubt; inactive = no such curve, though single readings can be large; an effect the other way counts as inactive or inconclusive.

CCn1c(=O)c(-[n+]2ccccc2)c(O)c2ccccc21 was read as HTT cytoprotect -9%[0.074 µM], HPGD inh -7%, PNC inhibitor -3, HttQ103 aggreg -3%, CBFb-RUNX1 inh -2% and ALDH1A1 block 25µM*.
For CCN1C(=O)C(O)(C2COC(C)(C)CC2=O)c2cc(Br)ccc21 (stereo not drawn) the results were HTT cytoprotect -71%, HPGD inh -13%, PNC inhibitor inconclusive, HttQ103 aggreg inconclusive, CBFb-RUNX1 inh 16% and ALDH1A1 block 8.9µM*.
O=C(COc1ncnc2scc(-c3ccccc3)c12)NCCN1C(=O)CSC1=O was read as HTT cytoprotect -28%, HttQ103 aggreg 7%, CBFb-RUNX1 inh -5% and ALDH1A1 block 1%.
Screening Oc1ccc(/C=N/Nc2ncc(Br)cn2)c(O)c1 returned HTT cytoprotect 36%[10 µM], HPGD inh inconclusive, PNC inhibitor 47, HttQ103 aggreg 13µM*, CBFb-RUNX1 inh 16% and ALDH1A1 block -3%.
`CC(C)[C@@H]1OC(=O)C=CC=CC=CC=CC=CC[C@@H](O)[C@H](C)[C@@H](O)C[C@H](O)C[C@H](O)C[C@H](O)C[C@H](O)C[C@H](O)C[C@H](O)C=C[C@@H]1C` gave HTT cytoprotect -4%[10 µM].
`CC(C)N1C(=O)C(Cc2nc3ccccc3c(=O)n2-c2ccccc2)c2ccccc21` (stereo not drawn) gave HTT cytoprotect -14%, HPGD inh -15%, PNC inhibitor 11, HttQ103 aggreg inconclusive, CBFb-RUNX1 inh -4% and ALDH1A1 block inconclusive.
For CCCCC(CC)COS(=O)(=O)O (stereo not drawn) the results were HTT cytoprotect 14% and HttQ103 aggreg 29%.
For Cc1ccc(CNC(=O)/C=C/C(=O)O)cc1 the results were HTT cytoprotect -18%, HttQ103 aggreg 0%, CBFb-RUNX1 inh 2% and ALDH1A1 block 0%.
`CC(=O)Nc1cccc(NC(=O)c2ccc(C)c([N+](=O)[O-])c2)c1` gave HTT cytoprotect -48%, HttQ103 aggreg -3%, CBFb-RUNX1 inh 0% and ALDH1A1 block -5%.
`C=CCNC(=S)Nc1sc2c(c1C(=O)OCC)CCN(C(=O)OCC)C2` gave HTT cytoprotect -40%, HPGD inh -14%, PNC inhibitor -27, HttQ103 aggreg 3%, CBFb-RUNX1 inh 1% and ALDH1A1 block 20µM*.
For O=C(/C=C/c1ccc(O)cc1)c1ccccc1 the results were HTT cytoprotect -27%[10 µM], HttQ103 aggreg -2%[9.22 µM] and CBFb-RUNX1 inh 10%.
Screening C/C(=N\[N+](C)(C)C)c1ccc(C)c(C)c1 returned HTT cytoprotect 21%[10 µM], HPGD inh -1% and ALDH1A1 block -5%[13.5 µM].
Screening O=C(c1ccccc1)c1ccc(N2CCOCC2)c(NC(=O)c2ccco2)c1 returned HTT cytoprotect -21%[0.074 µM], HPGD inh -17%, PNC inhibitor 0, HttQ103 aggreg -48%, CBFb-RUNX1 inh 8% and ALDH1A1 block 32µM*.
Cc1cccc(OC(=O)c2ccc3nccnc3c2)c1 was read as HTT cytoprotect 3%, HPGD inh -10%, PNC inhibitor 27, HttQ103 aggreg -20%, CBFb-RUNX1 inh -3% and ALDH1A1 block -12%.
`CCn1nnnc1SCC(=O)Nc1cc(C)on1` gave HTT cytoprotect -7%[10 µM], HPGD inh 6%, PNC inhibitor -2, HttQ103 aggreg 1%, CBFb-RUNX1 inh 0% and ALDH1A1 block -8%.
For O=C(CC1(O)C(=O)Nc2ccccc21)c1ccccc1O (stereo not drawn) the results were HTT cytoprotect -1%, HPGD inh -8%, PNC inhibitor inconclusive, HttQ103 aggreg -2%, CBFb-RUNX1 inh 3% and ALDH1A1 block -12%.
For CCCOc1ccc(N2C(=O)CC(N(O)c3ccccc3)C2=O)cc1 (stereo not drawn) the results were HTT cytoprotect -14%, HPGD inh 4%, PNC inhibitor -89*, HttQ103 aggreg 10%, CBFb-RUNX1 inh -11% and ALDH1A1 block inconclusive.
Screening COC(=O)C1CCN(S(C)(=O)=O)CC1 returned HTT cytoprotect 22%[10 µM], HPGD inh -8%, PNC inhibitor -100*, HttQ103 aggreg -24%, CBFb-RUNX1 inh -3% and ALDH1A1 block -9%.
`C#CCN1C(=O)C(O)(CC(=O)/C=C/C=C/c2ccccc2)c2ccccc21` (stereo not drawn) gave HTT cytoprotect -32%, HttQ103 aggreg -7%, CBFb-RUNX1 inh 7% and ALDH1A1 block 6.3µM*.
Screening Oc1c(Cl)cc(Cl)c2c1NCCC2 returned HTT cytoprotect 5%[10 µM], HPGD inh -10%, PNC inhibitor 17, HttQ103 aggreg inconclusive, CBFb-RUNX1 inh 3% and ALDH1A1 block 5µM*.
`COc1c(-c2coc3cc4c(cc3c2=O)CC(OC(C)=O)C(C)(C)O4)ccc2c1C=CC(C)(C)O2` (stereo not drawn) gave HPGD inh -8% and ALDH1A1 block -4%.
For COC(=O)c1ccc(NC(=O)CSc2nccn2CCc2ccccc2)cc1 the results were HTT cytoprotect -9%, HPGD inh -23%, PNC inhibitor -17, HttQ103 aggreg 1%, CBFb-RUNX1 inh -3% and ALDH1A1 block 20µM*.
For CC(=O)N1CCCc2cc(S(=O)(=O)NC(C(=O)NC3CCCCC3)C(C)C)ccc21 (stereo not drawn) the results were HPGD inh -5%, PNC inhibitor 41, HttQ103 aggreg -11%, CBFb-RUNX1 inh 16% and ALDH1A1 block 7.1µM*.
`O=C(/C=C/c1cccc(Cl)c1)NCc1cccs1` gave HTT cytoprotect -3%, HPGD inh 32µM*, PNC inhibitor 13, HttQ103 aggreg 9%, CBFb-RUNX1 inh 11% and ALDH1A1 block -3%.
`Cc1cc([N+](=O)[O-])cc2c1NC(=O)C2(O)N1CCCCCC1` (stereo not drawn) gave HTT cytoprotect -3%[10 µM], HPGD inh -11%, PNC inhibitor 62, HttQ103 aggreg -11%, CBFb-RUNX1 inh 2% and ALDH1A1 block 22µM*.
Screening O=C(O)c1cccc(N2CCCC2=O)c1 returned HTT cytoprotect -27%, HPGD inh 20µM*, PNC inhibitor 25, HttQ103 aggreg 2%, CBFb-RUNX1 inh 7% and ALDH1A1 block inconclusive.
